Inconclusive results are not listed. The source made the active and inactive calls. Rule for the calls, unless noted: active = hit-call score of the fitted dose curve at least 0.9, where 1 is the maximum; inactive = score below 0.9.
Tests used:
[1] = target: Myc proto-oncogene protein (Homo sapiens) (UniProt P01106); assay: ATG_Myc_CIS: Attagene CIS-FACTORIAL HepG2 Assay for human Myelocytomatosis (Myc) Proto-Oncogene Transcription Factor (AID 2282990); conditions: HepG2, Attagene cis-reporter transcription factor activity; actives raise or lower the signal
Sequence of Myc proto-oncogene protein (Homo sapiens) (P01106 whole entry, looked up, the tested form may be a part): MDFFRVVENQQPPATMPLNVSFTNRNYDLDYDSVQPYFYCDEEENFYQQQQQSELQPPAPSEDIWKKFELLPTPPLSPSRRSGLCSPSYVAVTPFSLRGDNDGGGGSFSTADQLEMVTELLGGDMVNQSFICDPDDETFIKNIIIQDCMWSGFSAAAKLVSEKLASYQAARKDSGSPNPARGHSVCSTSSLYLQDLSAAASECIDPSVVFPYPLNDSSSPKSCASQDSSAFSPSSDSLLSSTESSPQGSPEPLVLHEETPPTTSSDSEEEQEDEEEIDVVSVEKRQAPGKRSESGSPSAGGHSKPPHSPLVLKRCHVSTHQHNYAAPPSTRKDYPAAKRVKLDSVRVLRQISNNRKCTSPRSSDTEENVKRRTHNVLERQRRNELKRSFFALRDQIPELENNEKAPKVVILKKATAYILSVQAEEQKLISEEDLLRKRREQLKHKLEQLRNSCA
How it was run: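 After 24 h chemical treatment of HepG2 cells carrying multiplexed cis-regulated reporter constructs, reporter transcripts quantified by RT-PCR and capillary electrophoresis of fluorescent fragments. Gain or loss fitted against DMSO baseline.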

[2] = ATG_NF_kB_CIS: Attagene CIS-FACTORIAL HepG2 Assay for human Nuclear Factor Kappa B (NF-kB) (AID 2282991); conditions: HepG2 Attagene cis-factorial NF-kB reporter mRNA; actives raise or lower the signal
How it was run: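 Fluorescence of labelled RT-PCR products separated by capillary electrophoresis gives reporter mRNA levels from transfected HepG2 cells exposed 24 h; values are fitted in both directions relative to DMSO.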

[3] = ATG_NRF2_ARE_CIS: Attagene CIS-FACTORIAL HepG2 Assay for human Nuclear Factor Erythroid 2 Related Factor 2 (NFR2) response to Antioxidant Response Elements (ARE) (AID 2282992); conditions: HepG2 Attagene ARE/NRF2 reporter, transcription factor activity; actives raise or lower the signal
How it was run: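 HepG2 cells transiently transfected with multiplexed cis-regulated reporter transcription units measure endogenous transcription factor activity. Reporter mRNA at 24 h is quantified by RT-PCR, fluorescent labelling and capillary electrophoresis, with bidirectional fitting relative to DMSO.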

[4] = ATG_Oct_MLP_CIS: Attagene CIS-FACTORIAL HepG2 Assay for human Octamer-Binding Transcription Factor (Oct) (AID 2282993); conditions: HepG2 Attagene cis-factorial Oct reporter, mRNA; actives raise or lower the signal
How it was run: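 Readout is reporter transcript level from RT-PCR with fluorescent primer extension and capillary electrophoresis, fitted in both directions against DMSO. Transfected HepG2 reporter units report endogenous factor activity after 24 h dosing.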

[5] = target: Cellular tumor antigen p53 (Homo sapiens) (UniProt P04637); assay: ATG_p53_CIS: Attagene CIS-FACTORIAL HepG2 Assay for human p53 Transcription Factor (AID 2282994); conditions: HepG2 p53 cis-element reporter, Attagene mRNA; actives raise or lower the signal
Sequence of Cellular tumor antigen p53 (Homo sapiens) (P04637 whole entry, looked up): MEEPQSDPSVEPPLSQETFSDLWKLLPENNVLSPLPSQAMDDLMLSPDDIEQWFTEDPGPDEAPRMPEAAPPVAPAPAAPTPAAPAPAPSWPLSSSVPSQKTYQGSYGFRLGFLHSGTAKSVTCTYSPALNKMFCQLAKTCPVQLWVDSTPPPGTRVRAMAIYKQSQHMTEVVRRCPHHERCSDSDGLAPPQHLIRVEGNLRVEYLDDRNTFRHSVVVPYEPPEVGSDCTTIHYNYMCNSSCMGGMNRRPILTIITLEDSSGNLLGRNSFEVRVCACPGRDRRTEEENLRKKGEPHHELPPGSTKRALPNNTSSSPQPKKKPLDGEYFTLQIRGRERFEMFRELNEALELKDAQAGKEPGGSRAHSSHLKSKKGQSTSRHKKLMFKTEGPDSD
How it was run: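 HepG2 cells transiently transfected with multiplexed cis-regulated reporter transcription units read endogenous TF activity. After 24 h compound exposure, reporter mRNA was quantified by RT-PCR, fluorescent labelling, HpaI digestion and capillary electrophoresis; bidirectional fits versus DMSO baseline.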

[6] = target: human Peroxisome Proliferator-activated Receptor alpha (PPARa), PPARA (gene 5465) (UniProt Q07869); assay: ATG_PPARa_TRANS: Attagene TRANS-FACTORIAL HepG2 Assay for human Peroxisome Proliferator-activated Receptor alpha (PPARa) (AID 2283001; active = hit-call score of the fitted dose curve at least 0.9, where 1 is the maximum)
Sequence of human Peroxisome Proliferator-activated Receptor alpha (PPARa), PPARA (gene 5465) (Q07869 whole entry, looked up, the tested form may be a part): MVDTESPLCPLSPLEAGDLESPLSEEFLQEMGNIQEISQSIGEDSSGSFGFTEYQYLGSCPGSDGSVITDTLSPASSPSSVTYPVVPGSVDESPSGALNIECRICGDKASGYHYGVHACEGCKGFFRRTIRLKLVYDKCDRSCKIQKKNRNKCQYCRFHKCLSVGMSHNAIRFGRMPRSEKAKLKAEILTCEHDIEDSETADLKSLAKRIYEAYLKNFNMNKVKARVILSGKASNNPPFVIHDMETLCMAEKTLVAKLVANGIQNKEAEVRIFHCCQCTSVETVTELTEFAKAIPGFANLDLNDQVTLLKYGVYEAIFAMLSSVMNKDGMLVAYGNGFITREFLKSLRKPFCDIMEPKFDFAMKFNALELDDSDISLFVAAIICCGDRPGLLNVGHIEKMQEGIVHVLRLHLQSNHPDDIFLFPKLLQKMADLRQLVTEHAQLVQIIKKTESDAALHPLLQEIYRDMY
How it was run: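 Reporter transcripts from GAL4-UAS units in transfected HepG2 were quantified 24 h after dosing. Detection used reverse transcription, PCR, fluorescent primer extension and capillary electrophoresis, with DMSO as baseline.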

[7] = target: Retinoic acid receptor alpha (Homo sapiens) (UniProt P10276); assay: ATG_RARa_TRANS: Attagene TRANS-FACTORIAL HepG2 Assay for human Retinoic Acid Receptor alpha (RARa) (AID 2283005; active = hit-call score of the fitted dose curve at least 0.9, where 1 is the maximum)
Sequence of Retinoic acid receptor alpha (Homo sapiens) (P10276 whole entry, looked up, the tested form may be a part): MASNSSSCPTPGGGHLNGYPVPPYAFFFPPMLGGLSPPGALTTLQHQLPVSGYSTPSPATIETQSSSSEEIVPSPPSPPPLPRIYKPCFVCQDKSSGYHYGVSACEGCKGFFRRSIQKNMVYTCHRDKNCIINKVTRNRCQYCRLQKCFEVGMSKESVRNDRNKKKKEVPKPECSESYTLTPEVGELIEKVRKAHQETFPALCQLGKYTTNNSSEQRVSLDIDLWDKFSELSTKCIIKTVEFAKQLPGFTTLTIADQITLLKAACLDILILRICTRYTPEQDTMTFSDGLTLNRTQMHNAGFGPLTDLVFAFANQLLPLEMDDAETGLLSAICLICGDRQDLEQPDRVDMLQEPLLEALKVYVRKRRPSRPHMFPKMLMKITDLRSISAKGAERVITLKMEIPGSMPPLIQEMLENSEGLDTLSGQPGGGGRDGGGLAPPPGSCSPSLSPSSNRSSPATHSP
How it was run: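 Reporter transcripts, measured by RT-PCR with fluorescent labeling and capillary electrophoresis after 24 h dosing, reflect activity of an exogenous human RARa–GAL4 fusion in transiently transfected HepG2. Fitted for increase relative to DMSO.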

[8] = target: Nuclear receptor subfamily 1 group I member 2 (Homo sapiens) (UniProt O75469); assay: ATG_PXR_TRANS: Attagene TRANS-FACTORIAL HepG2 Assay for human Pregnane X Receptor (PXR) (AID 2283008; active = hit-call score of the fitted dose curve at least 0.9, where 1 is the maximum)
Sequence of Nuclear receptor subfamily 1 group I member 2 (Homo sapiens) (O75469 whole entry, looked up, the tested form may be a part): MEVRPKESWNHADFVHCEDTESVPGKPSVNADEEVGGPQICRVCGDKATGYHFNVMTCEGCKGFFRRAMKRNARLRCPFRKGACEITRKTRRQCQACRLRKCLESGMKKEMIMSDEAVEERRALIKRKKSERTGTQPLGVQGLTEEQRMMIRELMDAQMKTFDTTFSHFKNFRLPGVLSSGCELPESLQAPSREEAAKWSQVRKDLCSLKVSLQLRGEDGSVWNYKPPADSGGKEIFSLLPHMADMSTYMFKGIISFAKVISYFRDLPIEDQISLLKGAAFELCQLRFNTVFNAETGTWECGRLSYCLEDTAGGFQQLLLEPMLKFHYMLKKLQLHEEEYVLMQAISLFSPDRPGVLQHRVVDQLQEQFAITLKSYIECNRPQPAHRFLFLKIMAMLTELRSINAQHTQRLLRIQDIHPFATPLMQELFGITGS
How it was run: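 HepG2 cells transiently transfected with multiple reporter units, here a PXR-GAL4 chimera driving a GAL4-UAS reporter; 24 h compound exposure. Reporter mRNA measured by RT-PCR, FAM labelling and capillary electrophoresis; gain of signal fitted against DMSO baseline.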

[9] = target: human Retinoic Acid Receptor gamma (RARg), RARG (gene 5916) (UniProt P13631); assay: ATG_RARg_TRANS: Attagene TRANS-FACTORIAL HepG2 Assay for human Retinoic Acid Receptor gamma (RARg) (AID 2283009; active = hit-call score of the fitted dose curve at least 0.9, where 1 is the maximum)
Sequence of human Retinoic Acid Receptor gamma (RARg), RARG (gene 5916) (P13631 whole entry, looked up, the tested form may be a part): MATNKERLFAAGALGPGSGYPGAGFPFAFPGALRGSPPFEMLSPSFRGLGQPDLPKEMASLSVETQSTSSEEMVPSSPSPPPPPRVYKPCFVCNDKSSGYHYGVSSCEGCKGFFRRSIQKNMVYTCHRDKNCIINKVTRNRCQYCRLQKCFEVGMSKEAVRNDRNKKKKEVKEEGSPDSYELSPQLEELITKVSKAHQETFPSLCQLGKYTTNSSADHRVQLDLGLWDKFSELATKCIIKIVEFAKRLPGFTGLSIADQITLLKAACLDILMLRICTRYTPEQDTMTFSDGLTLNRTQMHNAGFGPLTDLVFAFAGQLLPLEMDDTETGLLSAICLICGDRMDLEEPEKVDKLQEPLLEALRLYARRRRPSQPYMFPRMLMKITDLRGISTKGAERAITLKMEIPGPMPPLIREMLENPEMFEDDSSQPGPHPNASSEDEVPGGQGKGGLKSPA
How it was run: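 HepG2, RARg-GAL4 TRANS system, 24 h exposure; reporter mRNA by RT-PCR + CE fluorescence; increase over DMSO.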

[10] = target: human RAR-related Orphan Receptor beta (RORb), RORB (gene 6096) (UniProt Q92753); assay: ATG_RORb_TRANS: Attagene TRANS-FACTORIAL HepG2 Assay for human RAR-related Orphan Receptor beta (RORb) (AID 2283010; active = hit-call score of the fitted dose curve at least 0.9, where 1 is the maximum)
How it was run: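 In this TRANS-format test, human HepG2 cells express chimeric NR-Gal4 fusion proteins driving GAL4-UAS reporters. After 24 h dosing, reporter transcripts are measured by fluorescent RT-PCR/capillary electrophoresis, with DMSO as negative control.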

[11] = target: human Retinoic Acid Receptor beta (RARb), RARB (gene 5915) (UniProt P10826); assay: ATG_RARb_TRANS: Attagene TRANS-FACTORIAL HepG2 Assay for human Retinoic Acid Receptor beta (AID 2283004; active = hit-call score of the fitted dose curve at least 0.9, where 1 is the maximum)
Sequence of human Retinoic Acid Receptor beta (RARb), RARB (gene 5915) (P10826 whole entry, looked up, the tested form may be a part): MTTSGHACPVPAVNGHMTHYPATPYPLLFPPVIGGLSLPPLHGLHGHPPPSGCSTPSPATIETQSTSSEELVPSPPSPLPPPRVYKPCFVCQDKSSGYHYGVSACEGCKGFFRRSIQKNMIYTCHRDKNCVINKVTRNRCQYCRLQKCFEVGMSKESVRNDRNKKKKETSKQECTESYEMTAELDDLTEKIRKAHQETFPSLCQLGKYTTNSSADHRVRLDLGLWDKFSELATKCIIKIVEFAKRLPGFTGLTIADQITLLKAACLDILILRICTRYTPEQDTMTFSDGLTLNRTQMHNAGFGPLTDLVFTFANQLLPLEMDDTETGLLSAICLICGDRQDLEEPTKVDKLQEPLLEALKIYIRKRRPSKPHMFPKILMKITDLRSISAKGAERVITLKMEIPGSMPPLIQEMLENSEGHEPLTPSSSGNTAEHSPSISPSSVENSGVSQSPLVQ
How it was run: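 HepG2, transient MRTU transfection, NR–Gal4 chimera, 24 h treatment; RT-PCR plus CE fluorescence detection of reporter mRNA; gain of signal vs DMSO.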

[12] = target: Peroxisome proliferator-activated receptor gamma (Homo sapiens) (UniProt P37231); assay: ATG_PPARg_TRANS: Attagene TRANS-FACTORIAL HepG2 Assay for human Peroxisome Proliferator-activated Receptor-gamma (PPARg) (AID 2283007; active = hit-call score of the fitted dose curve at least 0.9, where 1 is the maximum)
Sequence of Peroxisome proliferator-activated receptor gamma (Homo sapiens) (P37231 whole entry, looked up): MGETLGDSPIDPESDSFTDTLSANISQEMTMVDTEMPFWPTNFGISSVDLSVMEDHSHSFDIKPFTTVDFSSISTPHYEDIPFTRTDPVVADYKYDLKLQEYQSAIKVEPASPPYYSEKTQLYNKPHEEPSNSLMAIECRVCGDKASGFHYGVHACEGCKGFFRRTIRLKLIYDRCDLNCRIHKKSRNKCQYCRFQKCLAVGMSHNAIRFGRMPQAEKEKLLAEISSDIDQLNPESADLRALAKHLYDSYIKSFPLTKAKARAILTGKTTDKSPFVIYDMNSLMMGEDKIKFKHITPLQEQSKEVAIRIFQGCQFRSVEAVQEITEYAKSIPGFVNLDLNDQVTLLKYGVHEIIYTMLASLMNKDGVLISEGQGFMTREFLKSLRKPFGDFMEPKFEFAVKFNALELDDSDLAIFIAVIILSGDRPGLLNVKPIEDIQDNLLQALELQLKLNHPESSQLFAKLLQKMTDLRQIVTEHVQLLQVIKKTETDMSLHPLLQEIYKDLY
How it was run: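 Twenty-four hours after chemical dosing of transiently transfected HepG2 cells, isolated RNA was converted to cDNA, reporter sequences amplified and 6-FAM-labelled, then HpaI-digested and analysed by capillary electrophoresis. Signal increase against DMSO was fitted.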

[13] = target: human Peroxisome Proliferator-activated Receptor delta (PPARd), PPARD (gene 5467) (UniProt Q03181); assay: ATG_PPARd_TRANS: Attagene TRANS-FACTORIAL HepG2 Assay for human Peroxisome Proliferator-activated Receptor delta (PPARd) (AID 2283002; active = hit-call score of the fitted dose curve at least 0.9, where 1 is the maximum)
Sequence of human Peroxisome Proliferator-activated Receptor delta (PPARd), PPARD (gene 5467) (Q03181 whole entry, looked up, the tested form may be a part): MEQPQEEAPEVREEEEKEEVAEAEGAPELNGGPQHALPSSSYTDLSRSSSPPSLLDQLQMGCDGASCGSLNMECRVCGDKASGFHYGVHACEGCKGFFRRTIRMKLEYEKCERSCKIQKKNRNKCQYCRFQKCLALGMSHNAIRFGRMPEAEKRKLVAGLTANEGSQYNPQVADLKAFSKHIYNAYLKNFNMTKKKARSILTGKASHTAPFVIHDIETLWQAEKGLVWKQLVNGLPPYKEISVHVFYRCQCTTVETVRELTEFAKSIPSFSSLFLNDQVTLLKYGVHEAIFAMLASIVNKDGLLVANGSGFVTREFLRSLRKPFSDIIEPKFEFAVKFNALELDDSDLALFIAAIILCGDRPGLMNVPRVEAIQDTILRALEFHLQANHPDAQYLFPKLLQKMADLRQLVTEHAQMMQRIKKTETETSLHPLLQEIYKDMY
How it was run: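 Read-out is induced reporter mRNA, quantified by RT-PCR with fluorescent labelling and capillary electrophoresis after 24 h dosing. Cells are HepG2 transiently carrying multiple GAL4-UAS reporter units driven by exogenous NR-GAL4 chimeras; DMSO serves as baseline.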

[14] = target: human RAR-related Orphan Receptor gamma (RORg), RORC (gene 6097) (UniProt P51449); assay: ATG_RORg_TRANS: Attagene TRANS-FACTORIAL HepG2 Assay for human RAR-related Orphan Receptor gamma (RORg) (AID 2283011; active = hit-call score of the fitted dose curve at least 0.9, where 1 is the maximum)
Sequence of human RAR-related Orphan Receptor gamma (RORg), RORC (gene 6097) (P51449 whole entry, looked up, the tested form may be a part): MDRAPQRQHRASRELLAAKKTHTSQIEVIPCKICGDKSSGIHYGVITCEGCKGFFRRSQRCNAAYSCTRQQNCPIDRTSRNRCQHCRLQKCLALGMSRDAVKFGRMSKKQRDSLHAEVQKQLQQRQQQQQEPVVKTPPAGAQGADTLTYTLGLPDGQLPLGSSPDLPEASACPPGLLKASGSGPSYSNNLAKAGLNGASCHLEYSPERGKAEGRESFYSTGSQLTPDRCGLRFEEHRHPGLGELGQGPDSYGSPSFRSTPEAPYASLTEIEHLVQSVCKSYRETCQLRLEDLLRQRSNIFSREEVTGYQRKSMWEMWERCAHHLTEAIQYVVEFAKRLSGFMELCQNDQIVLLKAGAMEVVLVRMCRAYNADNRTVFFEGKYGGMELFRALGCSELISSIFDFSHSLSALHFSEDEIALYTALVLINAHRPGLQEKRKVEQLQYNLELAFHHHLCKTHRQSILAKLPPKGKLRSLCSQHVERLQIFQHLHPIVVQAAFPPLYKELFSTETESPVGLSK
How it was run: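 Activity is scored as increase in GAL4-UAS reporter mRNA over DMSO, detected by fluorescent RT-PCR and capillary electrophoresis in HepG2 cells transiently expressing a RORg-Gal4 chimera, 24 h after dosing.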

Measured: AC50

c1ccc2[nH]cnc2c1
not listed: [11] | [12] | [13] | [14]
inactive: all other assays above

Cc1cc(S(=O)(=O)O)ccc1N=Nc1c(O)ccc2ccccc12
not listed: [13] | [14]
inactive: all other assays above

COc1cc([C@@H]2c3cc4c(cc3[C@@H](O[C@@H]3O[C@@H]5CO[C@@H](C)O[C@H]5[C@H](O)[C@H]3O)[C@H]3COC(=O)[C@H]23)OCO4)cc(OC)c1O
not listed: [7] | [8] | [9] | [11] | [14]
inactive: all other assays above

CC=Cc1ccc(OC)c(OC)c1
inactive: [1] | [2] | [3] | [4] | [5] | [6] | [12]
active: [8] 27.6 µM

CCCCCCCCc1ccc(S(=O)(=O)O)cc1
active: [2] 130 µM | [3] 99.5 µM | [12] 23.6 µM
not listed: [13] | [14]
inactive: all other assays above

CC(=O)CC(=O)Nc1ccc(C)cc1C
inactive: [1] | [2] | [3] | [4] | [5] | [6] | [8] | [14]

COc1ccccc1N=Nc1c(S(=O)(=O)O)cc2cc(S(=O)(=O)O)cc(NC(C)=O)c2c1O
not listed: [7] | [13]
inactive: all other assays above

CCO/C=C1\N=C(c2ccccc2)OC1=O
not listed: [7] | [9] | [10] | [11]
inactive: all other assays above

COC(=O)c1cccnc1
not listed: [7] | [8] | [12] | [13]
inactive: all other assays above

CCOC(=O)CCc1ccccc1
not listed: [7] | [10] | [11] | [13]
inactive: all other assays above

C#CC(C)(O)CC(C)C (configuration not stated)
not listed: [7] | [11] | [13] | [14]
inactive: all other assays above

OCCc1ccccc1
not listed: [9] | [10] | [12] | [13]
inactive: all other assays above

CCN(CCC#N)c1ccc(N=Nc2ccc([N+](=O)[O-])cc2)cc1
active: [3] 64.7 µM
not listed: [7] | [9] | [10] | [11] | [13]
inactive: all other assays above

Cc1ccc(OC(=O)c2ccccc2O)cc1
active: [3] 51.2 µM
not listed: [7] | [9] | [10] | [11] | [13]
inactive: all other assays above

COc1ccc(N)c([N+](=O)[O-])c1
not listed: [6] | [7] | [9] | [11] | [14]
inactive: all other assays above

C=CCCC(=O)/C=C/C1C(C)=CCCC1(C)C (configuration not stated)
active: [3] 110 µM | [12] 24.4 µM | [8] 2.37 µM
inactive: [1] | [2] | [4] | [5] | [13]

COc1ccc(N=Nc2cc(C)c(N=Nc3ccc(S(=O)(=O)O)cc3)cc2OC)cc1
active: [3] 25.7 µM | [12] 25.4 µM
not listed: [6] | [7] | [9] | [11]
inactive: all other assays above

CCc1ccc(O)c(OC)c1
inactive: [1] | [2] | [3] | [4] | [5] | [13] | [12] | [8]

CCOC(=O)CN
not listed: [6] | [7] | [8] | [14]
inactive: all other assays above

C[N+](C)(C)CCCCCC[N+](C)(C)C
not listed: [6] | [7] | [9] | [10] | [14]
inactive: all other assays above

CCC(Cl)C(Cl)C(Cl)CC(Cl)C(Cl)C(C)Cl (configuration not stated)
active: [3] 43.4 µM | [12] 22.3 µM | [8] 1.74 µM
inactive: [1] | [2] | [4] | [5] | [13]

OCCCCC(O)CO (configuration not stated)
not listed: [6] | [9] | [12] | [13]
inactive: all other assays above

CCCC(O)C(O)CO (configuration not stated)
inactive: [1] | [2] | [3] | [4] | [5] | [13] | [8] | [9]

N[C@@H](Cc1cc(I)c(Oc2cc(I)c(O)c(I)c2)c(I)c1)C(=O)O
inactive: [1] | [2] | [4] | [5] | [13] | [10]
active: [3] 36.5 µM | [12] 6.06 µM | [8] 3.79 µM

CC(C)C(OC(=O)c1ccccc1)C(C)(C)COC(=O)c1ccccc1 (configuration not stated)
active: [8] 2.45 µM
not listed: [6] | [7] | [10] | [11] | [14]
inactive: all other assays above
